Consider 42 sequences from paper PMC7819943, “Rice protein-binding microarrays: a tool to detect cis-acting elements near promoter regions in rice”.

In all, about 39,000 sequences were measured (“fluorescence intensity (a.u.)”: median about 4,300, highest 2% from about 39,000 on). The entries come from a sample that favours the highest values as a whole.

The experiment addresses T1, OsSMF1 (Oryza sativa, UniProt Q6ZLB0 1-436).
T1 sequence: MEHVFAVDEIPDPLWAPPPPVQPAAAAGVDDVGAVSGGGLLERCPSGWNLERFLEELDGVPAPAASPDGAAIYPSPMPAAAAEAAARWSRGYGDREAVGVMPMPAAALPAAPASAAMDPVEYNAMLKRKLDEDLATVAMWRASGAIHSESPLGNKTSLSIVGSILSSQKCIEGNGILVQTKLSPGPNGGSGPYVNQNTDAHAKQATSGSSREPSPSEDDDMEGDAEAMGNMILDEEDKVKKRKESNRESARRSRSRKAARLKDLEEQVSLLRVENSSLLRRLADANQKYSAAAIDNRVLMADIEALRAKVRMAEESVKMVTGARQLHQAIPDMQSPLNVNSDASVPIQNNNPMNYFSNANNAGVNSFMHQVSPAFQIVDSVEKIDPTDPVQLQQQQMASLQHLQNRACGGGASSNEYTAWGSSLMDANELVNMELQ
Nature of the experiment: protein-binding microarray (RPBM); PBS, 2% BSA, 51.3 ng/ul salmon testes DNA, 50 uM zinc acetate, 200 nM TF, 25 C, 1 h; high values mean tight binding. To be noted: protein: recombinant; tags: N-terminal polyhistidine and DsRed monomer fusion (pET32a); chain copies: 2; label: CyDye5-dUTP incorporated in the synthesized complementary strand; 3' TTTTT single-stranded linker to array surface; dsDNA, one strand shown. An outline of the steps:
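The binding signal is fluorescence intensity per array feature (arbitrary units). Readings came from an Axon 4000B scanner after a washed, 2% BSA-blocked, double-stranded custom Agilent array had been incubated for 1 h at 25 °C with 200 nM protein and 50 µM zinc acetate. The protein was a Ni–NTA-purified transcription factor fused N-terminally to polyhistidine and DsRed, expressed in E. coli BL21-CodonPlus.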
Turning to “CAAACGGGACGAATTCCTAACCCTCGTCATCCGTCCCTTCCGGAGTCACCTAGTGCAG”, the binding signal was 4710 fluorescence intensity (a.u.).
On to “CTGCGCGTAGAAGTGACGCAAGAAGGCAGCGGGCCCACTACGGAGTCACCTAGTGCAG”, for which the binding signal is 3230 fluorescence intensity (a.u.).
For the sequence “CCGTCGACTCTGTGCCACGTCCTGTTGCTCGTCGGATTCCCGGAGTCACCTAGTGCAG”, the binding signal is 14000 fluorescence intensity (a.u.).
With “ACAAGTACTACACGCGAATGTATTTCAATAGAAATTTATCCGGAGTCACCTAGTGCAG”, the binding signal was 35600 fluorescence intensity (a.u.).
For “ACCACCACCACCACCATCGCACTCCCAACTCCCAAGCCGCCGGAGTCACCTAGTGCAG”, the binding signal is 3760 fluorescence intensity (a.u.).
Take “CGCCGAGCTGCCACGCTCGCGTCGCGTCCAGATGCGCGCGCGGAGTCACCTAGTGCAG”: the binding signal is 3680 fluorescence intensity (a.u.).
With “TGGAGGCGACGTGGCGGTCGTTGACTCGTTGTGTGCTCGACGGAGTCACCTAGTGCAG”, the binding signal was 7090 fluorescence intensity (a.u.).
As for “TTAGCTTCACAGTTCACTGTAGCGTCTAGAAGAGGAACAGCGGAGTCACCTAGTGCAG”, the binding signal is 63300 fluorescence intensity (a.u.).
To “ATACAAAACTAGAAACAAGACATACCAACATCACAACATGCGGAGTCACCTAGTGCAG” belongs 26100 fluorescence intensity (a.u.).
The same measure for “ACAAATTATAAGTAACAAACTTTTGTGACGTATAGTAGCCCGGAGTCACCTAGTGCAG”: 4440 fluorescence intensity (a.u.); for “ACTATATATATACACTACGGTTGACAAAGACATCCCAACACGGAGTCACCTAGTGCAG”: 3240 fluorescence intensity (a.u.).
The same measure for “GATGGGCTTGTGCTGACATCATCTATACGTGCTTTGCTCCCGGAGTCACCTAGTGCAG”: 14500 fluorescence intensity (a.u.); for “TCATTAACATCAATATGAATGTGAGAAATGCTAGAATGACCGGAGTCACCTAGTGCAG”: 3240 fluorescence intensity (a.u.); for “GGCGGCGTTCGCGGCGGCGACGTGGGCGTACCTGACGGCGCGGAGTCACCTAGTGCAG”: 3590 fluorescence intensity (a.u.).
For the sequence “AGCTAAAATAAACTTTACCAAATTTTGGCAATGCCAAAATCGGAGTCACCTAGTGCAG”, the binding signal is 51800 fluorescence intensity (a.u.).
As for “CATGCGATACTACCCCAACGGCCTCGACGACGGCTGCGCCCGGAGTCACCTAGTGCAG”, the binding signal was 26900 fluorescence intensity (a.u.).
With “TGTACACGCGCAGGGCGGCCCTGGCGTTGCTGACGTGGCGCGGAGTCACCTAGTGCAG”, the binding signal was 42500 fluorescence intensity (a.u.).
Turning to “GATTGAAACATCAAGGACTAAACTGAGTCTCAGATGAAACCGGAGTCACCTAGTGCAG”, the binding signal was 58100 fluorescence intensity (a.u.).
The same measure for “GCCTGTAGCCTGGTGGTTACAAGAGCCTCAGTAGCACCTGCGGAGTCACCTAGTGCAG”: 3250 fluorescence intensity (a.u.); for “TGTCCCCGAACCGGATCTGCCCGATGCTCGCCGTCAGCATCGGAGTCACCTAGTGCAG”: 4300 fluorescence intensity (a.u.); for “CTGCGGTTGCATTGCATGGAGATGGACCCTCAACCAGCTACGGAGTCACCTAGTGCAG”: 3700 fluorescence intensity (a.u.).
“TGGAGTAAACGATGAATACATGTTATAATAGTGTAGATTGCGGAGTCACCTAGTGCAG”: the binding signal was 65100 fluorescence intensity (a.u.).
The same measure for “CACTCCCATTCCCATCCTCCACATCCCGCGCCATCGACCTCGGAGTCACCTAGTGCAG”: 3400 fluorescence intensity (a.u.).
In the case of “GACACGTATGATTTGTGTGGTAGTACATAGCACGCACGCACGGAGTCACCTAGTGCAG”, the binding signal is 35800 fluorescence intensity (a.u.).
Regarding “GTCGCCGCCGCTCCTCCACCCCACGTGCCCCTCGTGGTGGCGGAGTCACCTAGTGCAG”, the binding signal is 4350 fluorescence intensity (a.u.).
As for “TAGGTCTTCGTCCCACGTGGCATTGACGTGGCGCTTACGCCGGAGTCACCTAGTGCAG”, the binding signal is 30000 fluorescence intensity (a.u.).
To “CGACTCAAAGATAAATGATATGTCATCGGCACCTAGCCGACGGAGTCACCTAGTGCAG” belongs 4200 fluorescence intensity (a.u.); to “GCTCCTCACCCGCCGTGAACCCAACCCACATCCGCTGACGCGGAGTCACCTAGTGCAG”, 3300 fluorescence intensity (a.u.).
Consider “AGCTGTGTTGCTAATTGTGGCATTGTGATGTGATGATCCCCGGAGTCACCTAGTGCAG”, for which the binding signal was 3160 fluorescence intensity (a.u.).
On to “TTGTGATGTCCATGTCACATGCAGTCCATTAAGGCCCTTGCGGAGTCACCTAGTGCAG”, for which the binding signal was 5190 fluorescence intensity (a.u.).
The same measure for “CTCTCCTCTTTGCATGCATTCCTCCTGCCAAGAGTGCTGACGGAGTCACCTAGTGCAG”: 3400 fluorescence intensity (a.u.); for “TTTAGATGGCGGTTTTGGCTGACGTGGCACATATGTGGCTCGGAGTCACCTAGTGCAG”: 33100 fluorescence intensity (a.u.).
On to “CCGCCGTGAAGCACACCACCACCAACCCCATCGCTCCCTCCGGAGTCACCTAGTGCAG”, for which the binding signal was 64500 fluorescence intensity (a.u.).
To “AGCTCGTGACGTTAATCTCCGTATAACCAAGCCATGTTGTCGGAGTCACCTAGTGCAG” belongs 6620 fluorescence intensity (a.u.); to “TTGAAACTGTGCATGCGCATCACCTTCATGCCCAAAATTTCGGAGTCACCTAGTGCAG”, 3160 fluorescence intensity (a.u.).
As to “TAGTCCTCCTTGGCTACGGTGTCATAGATCGAGGCCTCCGCGGAGTCACCTAGTGCAG”, the binding signal is 50200 fluorescence intensity (a.u.).
To “CACCCGTGCGTAATCATGACGCCGGGGTGACGTCACCATCCGGAGTCACCTAGTGCAG” belongs 30200 fluorescence intensity (a.u.).
In the case of “CGTGGTGGACGGCCTCGACGAGGCGATCTGCCCGGTGGCGCGGAGTCACCTAGTGCAG”, the binding signal is 3240 fluorescence intensity (a.u.).
Regarding “TCTGATATGGCATTGACGTGACACTTACGTGGCAATTCGACGGAGTCACCTAGTGCAG”, the binding signal was 12500 fluorescence intensity (a.u.).
Take “GTGGTGCTACAGTAAATATTTGCTAATGATAGATTAATTACGGAGTCACCTAGTGCAG”: the binding signal is 7300 fluorescence intensity (a.u.).
With “GGCCCACGTGGGTCCCACACTGACTCAGCTGCCACGTGGGCGGAGTCACCTAGTGCAG”, the binding signal was 38600 fluorescence intensity (a.u.).
Consider “TAACACAACTATTTACTCAGCTCACGTGTTTCATTAACAACGGAGTCACCTAGTGCAG”, for which the binding signal is 3340 fluorescence intensity (a.u.).
